The source of these data is PubChem BioAssay (NCI).

Molecules are shown by their SMILES. The panel holds about 79,000 compounds, 15% with a hit somewhere; the sample as a whole holds those more often. Unmarked numbers belong to inactive results. No stated cut-off is given here; in the data, active means growth inhibition above about 70%; inactive means the rest.

The test in a line: NCI Yeast Anticancer Drug Screen. Data for the mec2-1 strain (AID 157). The note with it: S. cerevisiae mec2-1 strain, at 50.0 µM, hits give high values. The gist of the method: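 Each compound was tested on mec2-1 yeast, a strain altered in DNA damage repair or cell cycle control. Growth inhibition is reported relative to vehicle.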
Consider `CC1c2c(cc(=O)n(C)c2O)C(=O)N1Cc1ccccc1` (stereo not given), for which the growth inhibition is 5.75%.
For `Cc1cc(C)[n+]([O-])c(C)c1` the value was -8.85%; for `Cc1cc2c(=O)cc(-c3ccc(C(F)(F)F)cc3)oc2c(C(=O)O)c1C`, -3.8%; for `CCOC(=O)C1(C(=O)OCC)C2C=CC(C2)C1C(=O)OC` (stereo not given), -2.4%.
With `CC(NC(=O)C(C)(C)C)c1ccc2c(c1)OCCO2` (stereo not given), the growth inhibition was -11.3%.
For `CCOC(=O)/C(N=Nc1ccc(O)cc1)=C(\C)O` the value was 28.4%; for `CCOC(=O)CCC(NC(=O)c1ccc(OCc2ccc3nc(OC)c(OC)nc3c2)cc1)C(=O)OCC` (stereo not given), -17.9%; for `Cc1cc(C)c(CSc2cc(N)nc(N)c2N)c(C)c1`, 9.3%.
Take `[O-][n+]1c2ccc(Cl)cc2nc2ccc(Cl)cc21`: the growth inhibition is -10.9%.
Turning to `CCC(/C=N\NC(=O)CCCC(=O)N/N=C/C(CC)CC)CC`, the growth inhibition was -8.5%.
Regarding `O=C(Nc1ccccn1)OCCCl`, the growth inhibition was 0.6%.
For `Nc1nc(Cc2ccccc2)cs1` the value was 24.7%; for `O=C(O)C(O)c1c[nH]c2ccccc12` (stereo not given), -2.3%.
For `CC(=O)Oc1c(C)c2c(O)c3c1C1=C(OCOC1=C(C)C3=O)/C(C)=C\C(C)(O)C(O)C(C)C(O)C1C(=O)OC(C(C)C1O)C(C)(O)/C=C/C=C(C)C(=O)N2` (stereo not given), the growth inhibition is 3.65%.
With `COc1ccc(CC2OCCC3c4ccccc4NC23)cc1OC` (stereo not given) the figure was -3.5%; with `CS(=O)(=O)Nc1cccc(C(=O)NN)c1`, -16.2%.
`O=C1c2ccccc2-c2ccc(-c3ccc4c5c(cccc35)C(=O)c3ccccc3-4)c3cccc1c23`: the growth inhibition is -27.6%.
Consider `CCCCCCCCCCCCCC(=O)Oc1ccc([N+](=O)[O-])cc1`, for which the growth inhibition is 0.05%.
For `S=C=Nc1ccc(CSc2nc3ccccc3[nH]2)cc1` the value was -9.25%.
`CCCCCCC(=O)/C=C/c1ccc(Cl)cc1`: the growth inhibition is -22.1%.
With `Cc1n(C)nn[n+]1C` the figure was -8.35%.
With `CC(=O)OC1CCC2(C)C(CCC3C2CC(OC(C)=O)C2(C)C(C(C)CCC(c4ccccc4)c4ccccc4)CCC32)C1` (stereo not given) the figure was -20.4%.
With `CCOC(=O)C(C#N)=C1CC(C)OC(C)C1` (stereo not given) the figure was 0.65%.
For the compound `CCCCCCCCCCCCCCCCCC(=O)c1ccc(OC)c(OC)c1`, the growth inhibition is -12.8%.
For `O=C1NC(c2ccccc2)C1N(Cc1ccccc1)Cc1ccccc1` (stereo not given) the value was 0.55%; for `CCOC(=O)C(CC)(C(=O)OCC)C(C)CC` (stereo not given), -1.65%.
With `CC1(C(N)=O)CCC1` the figure was -15.4%; with `CCSC(SCC)C(NC(C)=O)C(O)C(O)COC(=O)c1ccccc1` (stereo not given), 17.3%; with `O=C(O)C1Cc2c([nH]c3ccccc23)C(c2ccccc2)N1` (stereo not given), 11.1%.
As to `O=C(Nc1ccccc1)C1CC2C=CC1C2` (stereo not given), the growth inhibition was -4.3%.
On to `CCOC(=O)c1nc2c(n(O)c1=N)CCC/C2=N\O`, for which the growth inhibition is -1.6%.
Consider `NC(=O)ON=C1CCN(Cc2ccccc2)CC1`, for which the growth inhibition is 15.4%.
For `O=C(O)C(O)C(O)C(O)C(O)C(O)CO.[NH-]C1CCCCC1[NH-].[Pt+2]` (stereo not given), the growth inhibition was 4.4%.
With `CC1(C)CCCCC1=O`, the growth inhibition was -1.8%.
For the compound `O=S(=O)(c1ccc(NC(=S)N2CCOCC2)cc1)N1CCCCC1`, the growth inhibition is 1.1%.
For `CCOP(=O)(OCC)C(C)(CC)NC1=NC(C(F)(F)F)(C(F)(F)F)NC(=O)N1` (stereo not given) the value was -10.2%.
As for `COc1ccc(NC(=O)CC(=O)n2nc(C)c(N=Nc3ccccc3C(=O)O)c2C)cc1`, the growth inhibition is 10.6%.
As to `CC1(C#N)CCCC(c2ccccc2)(c2ccccc2)C1=O` (stereo not given), the growth inhibition was 40.5%.
For `CC(=O)c1nc(C#N)c(N)o1` the value was -3.55%; for `COC(=O)C(CO)NC(=O)C(CC(C)C)NC(=O)C(CC(C)C)NC(=O)OCc1ccccc1` (stereo not given), 4.5%.
